These results are taken from PubChem BioAssay (Tox21).

Several values for one entry are separate records, joined by “and”; a condition that tells them apart may be missing. Equal values may be shown once. Results filed as inconclusive are left out. The source holds several records for some structures; these can differ, active in one and inactive in another. Activity calls are given as the source filed them. Unless noted, the call rests on the fitted dose curve; in most records, active means well fitted curve in the direction sought with a large enough effect in the repeat runs; inconclusive means weak or mixed curves; inactive means no such curve, though single readings can be large; an effect the other way counts as inactive or inconclusive.

Assay [1] in a line: qHTS assay to test for compound auto fluorescence at 535 nm (green) in HEK293 cells (AID 720680). A general note: qHTS replaces the single test concentration by a dilution series.
Assay [2] can be described thus: qHTS assay to test for compound auto fluorescence at 460 nm (blue) in HEK293 cell free culture (AID 720681). The method, boiled down:
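Blue fluorescence (Ex 405/Em 460 nm, triamterene-equivalent) was read immediately after pin transfer of compound or DMSO into medium (DMEM, 10% FBS) without cells.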

Assay [3] is described as follows: qHTS assay to test for compound auto fluorescence at 535 nm (green) in HEK293 cell free culture (AID 720682). The method, boiled down:
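Compounds were pin-transferred into cell-free DMEM with 10% FBS, and green fluorescence was read at excitation 485 nm and emission 535 nm. Intensities were expressed as fluorescein-equivalent values.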

Assay [4] in a line: qHTS assay to test for compound auto fluorescence at 590 nm (red) in HEK293 cell free culture (AID 720683). The method, boiled down: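 Red-channel autofluorescence of compounds in culture medium (DMEM, 10% FBS), no cells, measured at 540/590 nm. Rose Bengal sodium is the reference fluorophore for equivalence.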
Assay [5] is described as follows: qHTS assay to test for compound auto fluorescence at 590 nm (red) in HepG2 cell free culture (AID 720684). The method, boiled down:
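Steps: dispense MEM/10% FBS medium, no cells; pin compound or DMSO vehicle; read red channel, Ex/Em 540/590 nm. Output given as Rose Bengal sodium equivalents.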

Assay [6] is described as follows: qHTS assay to test for compound auto fluorescence at 460 nm (blue) in HepG2 cell free culture (AID 720685). The method, boiled down:
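Compound (23 nL) or DMSO pinned into cell-free MEM with 10% FBS; blue fluorescence read at 405/460 nm excitation/emission, expressed as auto-fluorescence equivalency to triamterene.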

The nature of assay [7]: qHTS assay to test for compound auto fluorescence at 535 nm (green) in HepG2 cell free culture (AID 720686).
The nature of assay [8]: qHTS assay to test for compound auto fluorescence at 460 nm (blue) in HepG2 cells (AID 720687). The method, boiled down:
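Blue-channel autofluorescence (Ex/Em 405/460 nm, triamterene-equivalent) was measured after 1 hr compound exposure at 37 C, 5% CO2. Cells were HepG2, plated overnight at 37 C in MEM plus 10% FBS.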

For assay [9], the target named is Glucocorticoid receptor (Homo sapiens) (UniProt P04150). Nature of the assay: qHTS assay to identify small molecule agonists of the glucocorticoid receptor (GR) signaling pathway (AID 720691; active means well fitted activation curve with a large enough effect in the signal ratio in the repeat runs, not every such curve was filed as active; the % refers to the signal ratio). The method, boiled down: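 Fluorescence intensity from LiveBLAzer B/G FRET substrate (2 h, room temperature) reports beta-lactamase expression driven by the glucocorticoid response element in GR-bla HeLa cells after 18 h compound exposure at 37 C.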

Assay [10] has the same target. Briefly: qHTS assay to identify small molecule antagonists of the glucocorticoid receptor (GR) signaling pathway (AID 720692; active means well fitted inhibition curve with a large enough effect in the signal ratio in the repeat runs, not every such curve was filed as active; the % refers to the signal ratio). The method, boiled down:
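HeLa GR-bla cells; cmpd + dex 5 nM final, 18 h 37 C; LiveBLAzer B/G FRET substrate 2 h RT; fluorescence intensity read. Antagonist mode, qHTS.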

A short description of assay [11]: qHTS assay to identify small molecule antagonists of the glucocorticoid receptor (GR) signaling pathway - cell viability counter screen (AID 720693). Further: nearly all actives have a fitted effect of over 55% in size.
A short description of assay [12]: qHTS assay for identifying genotoxic compounds that show differential cytotoxicity against isogenic chicken DT40 cell lines with known DNA damage response pathways - wild type cell line (AID 743012). Further: nearly all actives have a fitted effect of over 60% in size. Further: potency means the concentration at half of the fitted maximal effect. The method, boiled down: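 Wild type DT40, 300 cells/well, ~0.5 h settle at 37 C/5% CO2; compounds in DMSO added by pintool; 40 h at 37 C/5% CO2; CellTiter-Glo, 30 min RT; luminescence.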

Assay [13] in a line: qHTS assay for identifying genotoxic compounds that show differential cytotoxicity against isogenic chicken DT40 cell lines with known DNA damage response pathways - Rev3 mutant cell line (AID 743014). Further: nearly all actives have a fitted effect of over 55% in size. Further: potency means the concentration at half of the fitted maximal effect.
The nature of assay [14]: qHTS assay for identifying genotoxic compounds that show differential cytotoxicity against isogenic chicken DT40 cell lines with known DNA damage response pathways - Rad54/Ku70 mutant cell line (AID 743015). Further: nearly all actives have a fitted effect of over 60% in size.
Assay [15] is described as follows: qHTS assay to identify small molecule antagonists of the androgen receptor (AR) signaling pathway - cell viability counter screen (AID 743033; further: nearly all actives have a fitted effect of over 45% in size).
The target of assay [16] is Androgen receptor (Homo sapiens) (UniProt P10275). Nature of the assay: qHTS assay to identify small molecule agonists of the androgen receptor (AR) signaling pathway (AID 743036; active means well fitted activation curve with a large enough effect in the signal ratio in the repeat runs, with a control signal flat, not every such curve was filed as active; the % refers to the signal ratio). The method, boiled down: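 Activation was read as beta-lactamase FRET signal from LiveBLAzer B/G substrate, added for 2 h at room temperature. Before that, GeneBLAzer AR-UAS-bla GripTite (HEK293) cells had 16 h compound exposure at 37C.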

A short description of assay [17]: qHTS assay to identify small molecule antagonists of the androgen receptor (AR) signaling pathway using the MDA cell line - cell viability counter screen (AID 743041; further: nearly all actives have a fitted effect of over 45% in size). The method, boiled down:
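Cells were plated at 3,000 per well and left 5 h. Compounds in DMSO were then pinned in, followed by R1881. After 16 h at 37C, CellTiter-Fluor fluorescence gave viability.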

Assay [18] deals with Androgen receptor (Homo sapiens) (UniProt P10275). Nature of the assay: qHTS assay to identify small molecule antagonists of the androgen receptor (AR) signaling pathway using the MDA cell line (AID 743042; further: nearly all actives have a fitted effect of over 55% in size). The method, boiled down: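 Antagonist mode: compounds plus R1881 agonist added to MDA-kb2 AR-luc cells, incubated 16 h at 37C. Luciferase reporter luminescence quantified, with multiplexed CellTiter-Fluor readout for cell viability.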

Assay [19] is described as follows: qHTS assay to identify small molecule antagonists of the thyroid receptor (TR) signaling pathway - cell viability counter screen (AID 743064). Further: nearly all actives have a fitted effect of over 50% in size. The method, boiled down:
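In-well cytotoxicity read by CellTiter-Fluor (30 min, 37 C) following 23.5 h exposure of GH3 cells bearing a TRE-luciferase sensor. Compounds were added alongside 1 nM (final) T3 to drive TR transactivation.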

Assay [20] in a line: qHTS assay to identify small molecule antagonists of the thyroid receptor (TR) signaling pathway (AID 743065). Further: series mostly up to about 70 µM; nearly all actives have a fitted effect of over 55% in size. The method, boiled down: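 Antagonism measured as loss of luciferase signal in GH3 cells stably carrying a TRE-luciferase reporter, co-treated with compound and T3 (1 nM final) for 23.5 h at 37 C. Viability was read in the same well by CellTiter-Fluor.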

Chain of Androgen receptor (Homo sapiens) (P10275 whole entry, looked up): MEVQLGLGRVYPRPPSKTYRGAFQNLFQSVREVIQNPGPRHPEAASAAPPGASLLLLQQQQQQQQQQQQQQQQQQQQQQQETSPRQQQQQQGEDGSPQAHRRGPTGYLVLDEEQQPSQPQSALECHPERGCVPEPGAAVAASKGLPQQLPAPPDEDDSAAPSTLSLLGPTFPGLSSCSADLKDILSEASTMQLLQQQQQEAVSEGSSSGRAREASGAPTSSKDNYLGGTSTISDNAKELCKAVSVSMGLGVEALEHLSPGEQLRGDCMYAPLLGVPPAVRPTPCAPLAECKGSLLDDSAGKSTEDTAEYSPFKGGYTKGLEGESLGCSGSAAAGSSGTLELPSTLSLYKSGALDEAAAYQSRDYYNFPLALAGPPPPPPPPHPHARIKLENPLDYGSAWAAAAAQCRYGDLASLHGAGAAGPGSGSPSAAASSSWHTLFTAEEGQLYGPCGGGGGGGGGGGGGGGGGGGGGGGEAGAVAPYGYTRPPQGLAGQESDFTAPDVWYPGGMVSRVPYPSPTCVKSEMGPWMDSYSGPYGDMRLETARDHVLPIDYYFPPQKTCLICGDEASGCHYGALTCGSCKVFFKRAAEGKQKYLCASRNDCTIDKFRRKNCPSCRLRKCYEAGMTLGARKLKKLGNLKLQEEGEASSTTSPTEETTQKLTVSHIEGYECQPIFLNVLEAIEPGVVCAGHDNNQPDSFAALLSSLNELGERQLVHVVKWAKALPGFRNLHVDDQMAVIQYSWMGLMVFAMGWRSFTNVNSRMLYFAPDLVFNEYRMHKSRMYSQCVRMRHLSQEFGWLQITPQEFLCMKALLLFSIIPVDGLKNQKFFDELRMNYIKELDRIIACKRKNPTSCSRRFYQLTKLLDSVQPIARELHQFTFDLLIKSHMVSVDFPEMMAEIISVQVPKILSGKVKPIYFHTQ
Chain of Glucocorticoid receptor (Homo sapiens) (P04150 whole entry, looked up): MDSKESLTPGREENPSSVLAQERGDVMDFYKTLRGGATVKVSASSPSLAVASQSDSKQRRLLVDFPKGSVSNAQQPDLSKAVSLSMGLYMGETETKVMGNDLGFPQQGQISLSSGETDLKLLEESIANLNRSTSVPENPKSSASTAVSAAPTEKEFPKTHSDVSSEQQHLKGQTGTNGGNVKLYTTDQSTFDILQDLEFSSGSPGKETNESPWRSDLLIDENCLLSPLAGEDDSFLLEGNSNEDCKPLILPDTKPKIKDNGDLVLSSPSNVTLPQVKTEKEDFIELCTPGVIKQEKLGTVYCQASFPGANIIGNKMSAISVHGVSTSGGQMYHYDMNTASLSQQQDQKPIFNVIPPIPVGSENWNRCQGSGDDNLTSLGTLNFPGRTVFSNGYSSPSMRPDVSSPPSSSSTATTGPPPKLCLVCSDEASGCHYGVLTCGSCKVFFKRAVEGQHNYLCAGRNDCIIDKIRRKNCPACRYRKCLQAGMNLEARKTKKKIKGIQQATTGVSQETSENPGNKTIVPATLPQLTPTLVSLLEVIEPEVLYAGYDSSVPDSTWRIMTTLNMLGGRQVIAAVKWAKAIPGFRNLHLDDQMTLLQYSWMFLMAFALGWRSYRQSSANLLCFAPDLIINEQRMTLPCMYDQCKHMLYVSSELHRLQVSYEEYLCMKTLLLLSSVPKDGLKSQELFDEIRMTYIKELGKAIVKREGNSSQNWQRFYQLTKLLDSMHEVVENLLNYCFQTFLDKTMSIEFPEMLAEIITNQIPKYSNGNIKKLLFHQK

For the molecule `C=C(C)C(=O)OCCOC(=O)C(=C)C`, the Potency result in assay [1], in assay [3], in assay [4], in [5], in assay [7] and in assay [9] was “inactive” in each case. In addition, the Potency entry in assay [10], in assay [11], in assay [12], in assay [13], in assay [14] and in [15] was “inactive” throughout. The Potency result in assay [17], in assay [18], in assay [19] and in assay [20] was “inactive” in each case. In addition, the outcome in assay [2], in assay [6], in [8] and in [16] was inactive.

Consider `c1ccc2cc(Nc3ccc(Nc4ccc5ccccc5c4)cc3)ccc2c1`, for which the Potency result in assay [1], in assay [3], in [4], in assay [5], in [7] and in [9] was “inactive” in each case. Further, the Potency entry in assay [10], in assay [11], in assay [12], in assay [13], in assay [14] and in assay [15] was “inactive” throughout. The Potency result in assay [17], in assay [18], in [19] and in assay [20] was “inactive” throughout. Also, the call in assay [2], in [6] and in [8] was inactive.

Consider `O=C(c1ccccc1)c1ccc(O)cc1O`, for which the Potency result in assay [1], in [3], in assay [4], in [5], in assay [7] and in assay [9] was “inactive” throughout. Besides, the Potency result in assay [10], in assay [11], in assay [12], in assay [13], in [15] and in assay [17] was “inactive” in each case. In addition, the Potency result in assay [19] and in assay [20] was “inactive” in each case. Moreover, the call in [2], in assay [6] and in assay [8] was inactive.

For the molecule `Nc1ccc(Cl)cc1Cl`, the Potency result in assay [1], in assay [3], in [4], in assay [5], in [7] and in assay [9] was “inactive” throughout. Further, the Potency result in assay [10], in assay [11], in assay [12], in assay [14], in assay [15] and in assay [17] was “inactive” throughout. In addition, in assay [19], the Potency result is “inactive”. Besides, the molecule was called inactive in assay [2], in assay [6] and in assay [8].

Take `Cc1c(OCC(F)(F)F)ccnc1CS(=O)c1nc2ccccc2[nH]1` (stereo not drawn): the Potency entry in [1], in assay [3], in [4], in [5], in assay [7] and in assay [9] was “inactive” in each case. For the same molecule, the Potency result in [10], in [11], in assay [12], in assay [15], in assay [17] and in assay [19] was “inactive” each time. Besides, the molecule was classed as inactive in assay [2], in assay [6] and in assay [8]. For the same molecule, the Potency result in assay [13] was “inactive and 54.5 µM (active)”.

For `CCCCC(CC)COP(=O)(OCC(CC)CCCC)OCC(CC)CCCC` (stereo not drawn), the Potency entry in assay [1], in assay [3], in assay [4], in assay [5], in assay [7] and in assay [9] was “inactive” in each case. Also, the Potency result in assay [10], in assay [11], in assay [12], in assay [13], in assay [14] and in [15] was “inactive” in each case. Moreover, the Potency result in assay [17], in assay [19] and in [20] was “inactive” in each case. Moreover, the call in assay [2], in assay [6] and in [8] was inactive.

Turning to `CN(C)CCN(Cc1cccs1)c1ccccn1`, the Potency entry in assay [1], in assay [3], in [4], in assay [5], in assay [7] and in assay [9] was “inactive” in each case. For the same molecule, the Potency result in assay [10], in assay [11], in [13], in assay [14], in assay [15] and in assay [17] was “inactive” throughout. Moreover, in [19], the Potency result was “inactive”. Further, the outcome in assay [2], in assay [6] and in [8] was inactive. Also, the Potency in assay [12] was 29.8 µM (active) and inactive.
